Biological target: Insulin receptor (Homo sapiens) (UniProt P06213)
Conditions: at 1 µM
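Also: each figure is a mean inhibition value from the GSK PKIS screening panel.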

Insulin receptor (Homo sapiens), sequence (P06213 28-758 limits assumed): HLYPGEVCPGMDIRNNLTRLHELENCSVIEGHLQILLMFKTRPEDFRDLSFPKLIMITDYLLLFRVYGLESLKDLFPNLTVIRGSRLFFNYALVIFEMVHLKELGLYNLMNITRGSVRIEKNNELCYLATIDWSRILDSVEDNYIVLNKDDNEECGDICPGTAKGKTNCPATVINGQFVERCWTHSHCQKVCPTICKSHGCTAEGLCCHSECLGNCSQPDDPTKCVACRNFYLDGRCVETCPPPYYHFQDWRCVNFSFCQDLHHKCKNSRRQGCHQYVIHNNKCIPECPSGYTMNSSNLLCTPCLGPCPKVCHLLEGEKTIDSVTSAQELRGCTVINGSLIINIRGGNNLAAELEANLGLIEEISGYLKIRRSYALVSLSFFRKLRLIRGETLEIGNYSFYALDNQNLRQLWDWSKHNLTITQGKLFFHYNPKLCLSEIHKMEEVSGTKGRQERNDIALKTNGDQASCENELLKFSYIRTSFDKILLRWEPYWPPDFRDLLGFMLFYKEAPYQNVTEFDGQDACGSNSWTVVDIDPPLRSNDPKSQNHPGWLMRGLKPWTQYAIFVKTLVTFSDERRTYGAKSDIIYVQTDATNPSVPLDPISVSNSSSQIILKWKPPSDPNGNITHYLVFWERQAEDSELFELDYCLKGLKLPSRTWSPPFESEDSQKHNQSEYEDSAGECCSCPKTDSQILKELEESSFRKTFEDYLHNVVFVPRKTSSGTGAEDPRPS
Insulin receptor (Homo sapiens), sequence (P06213 763-1382 limits assumed): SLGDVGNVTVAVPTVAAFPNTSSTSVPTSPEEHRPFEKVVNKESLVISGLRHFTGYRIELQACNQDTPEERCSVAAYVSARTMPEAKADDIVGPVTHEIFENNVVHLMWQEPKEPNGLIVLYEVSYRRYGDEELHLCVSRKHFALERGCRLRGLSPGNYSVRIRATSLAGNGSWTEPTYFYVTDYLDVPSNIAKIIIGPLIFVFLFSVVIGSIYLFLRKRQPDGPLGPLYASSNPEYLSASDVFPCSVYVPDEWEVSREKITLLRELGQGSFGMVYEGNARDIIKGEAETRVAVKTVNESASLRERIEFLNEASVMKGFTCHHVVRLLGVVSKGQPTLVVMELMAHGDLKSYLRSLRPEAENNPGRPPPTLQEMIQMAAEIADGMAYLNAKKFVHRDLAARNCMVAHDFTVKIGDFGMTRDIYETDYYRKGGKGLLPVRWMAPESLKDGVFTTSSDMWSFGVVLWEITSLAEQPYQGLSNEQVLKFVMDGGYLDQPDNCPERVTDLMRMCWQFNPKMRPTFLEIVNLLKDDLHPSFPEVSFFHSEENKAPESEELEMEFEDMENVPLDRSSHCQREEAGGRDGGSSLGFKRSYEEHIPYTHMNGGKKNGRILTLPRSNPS

| SMILES | inhibition [%] |
| --- | --- |
| N#Cc1c(NC(=O)c2cccc3ccccc23)sc2c1CCCC2 | 6.62 |
| CCn1c(-c2nonc2N)nc2cncc(C(=O)N3CCNCC3)c21 | 9.41 |
| NS(=O)(=O)c1cccc(-c2ccc3c(NC(=O)C4CC4)n[nH]c3c2)c1 | -0.25 |
| CC1=C(C(=O)Nc2ccc3[nH]ncc3c2)C(c2ccc3ccccc3c2)CC(=O)N1 (stereo not drawn) | 4.45 |
| Cc1nnc(-c2ccc(C)c(-c3ccc(C(=O)Nc4cccc(C#N)c4)cc3)c2)o1 | 3.89 |
| Cc1nn(C)c2cc(N(C)c3ccnc(Nc4cccc(S(N)(=O)=O)c4)n3)ccc12 | 3.38 |
| CS(=O)(=O)CCN(CC#N)Cc1ccc(-c2ccc3ncnc(Nc4ccc(OCc5cccc(F)c5)c(Cl)c4)c3c2)o1 | 2.93 |
| NC(=O)c1cccc(Nc2nccc(Nc3cccc4[nH]ncc34)n2)c1 | 16.8 |
| COc1cc2ncn(-c3cc(OCc4ccccc4Cl)c(C(N)=O)s3)c2cc1OC | 7.12 |
| Cc1cccc(-c2n[nH]cc2-c2ccc3ncccc3n2)n1 | 2.58 |
| CCn1c(-c2nonc2N)nc2ccncc21 | 5.38 |
| COc1cc2ncn(-c3cc(OCc4ccccc4C(F)(F)F)c(C(N)=O)s3)c2cc1OC | 2.13 |
| NCc1ccc(-c2nc(-c3ccc(Cl)c(O)c3)c(-c3ccncc3)[nH]2)cc1 | 2.07 |
| CCN1CCC(CC(=O)Nc2n[nH]c3nc(-c4cccs4)c(Br)cc23)CC1 | -1.43 |
| Nc1nc(-c2ccc3c(c2)C(=Cc2cc(Br)c(O)c(Br)c2)C(=O)N3)cs1 | 1.87 |
| COc1ccc(-c2nn3ncccc3c2-c2ccnc(Nc3ccc(Cl)c(C(F)(F)F)c3)n2)cc1 | 2.37 |
| COc1ccc(COc2ccc(Cc3cnc(N)nc3N)cc2OC)cc1 | -1 |

| SMILES | inhibition [%] |
| --- | --- |
| [O-][S+]1CCN(Cc2ccc(-c3ccc4ncnc(Nc5ccc(OCc6ccccc6)c(F)c5)c4c3)o2)CC1 | 4.1 |
| CC(C)=Cc1cccc2c1/C(=N/Nc1ccc(S(N)(=O)=O)cc1)C(=O)N2 | 13.6 |
| Nc1ncnc2occ(-c3ccc(NC(=O)Nc4cc(C(F)(F)F)cc(C(F)(F)F)c4)cc3)c12 | 6.05 |
| COc1cc(C)c(NC(=O)CN(C)C)cc1Nc1nc(Nc2cccc(F)c2C(N)=O)c2cc[nH]c2n1 | 99.9 |
| COC(=O)Nc1nc2cc(Oc3ccc(NC(=O)Nc4cccc(C(=O)O)c4)cc3)ccc2[nH]1 | 0.58 |
| CS(=O)(=O)Nc1ccc(N/C=C2\C(=O)Nc3ccccc32)cc1 | 8.57 |
| CC(=O)Nc1cccc(C#Cc2cncnc2Nc2ccc(OCc3cccc(F)c3)c(Cl)c2)n1 | -3.08 |
| CN(C)c1cc2c(Nc3ccc4nc(Cc5ccccc5)[nH]c4c3)ncnc2cn1 | 8.05 |
| COc1ccc(-c2ccncc2)cc1C(N)=O | 6.94 |
| CS(=O)(=O)CCNCc1ccc(-c2ccc3ncnc(Nc4ccc(OCc5cccc(F)c5)c(C(F)(F)F)c4)c3c2)o1 | 6.44 |
| CCn1c(-c2nonc2N)nc2c(C#CC(C)(C)O)nc(CN3CCCC3)cc21 | -0.45 |
| CCn1c(-c2nonc2N)nc2c(N3CCCC3)nccc21 | -1.23 |
| CCc1cccc(NC(=O)Nc2ccc(Oc3ccc4nc(NC(=O)OC)[nH]c4c3)cc2)c1 | 0.47 |
| O=C1Nc2ccc(C(=O)c3ccco3)cc2C1=Cc1cc(Cl)c(O)c(Cl)c1 | 3.98 |
| CS(=O)(=O)CCNCc1nc(-c2ccc3ncnc(Nc4ccc(F)c(Cl)c4)c3c2)cs1 | -3.83 |
| Fc1cccc(COc2ccc(Nc3ncnc4cc(-c5ccc[nH]5)sc34)cc2Cl)c1 | 6 |

— ChEMBL document CHEMBL1961873, “Compounds: GSK PKIS; Assays: Nanosyn kinase panel” (2012)
